Reference: the supplement of paper PMC11732987, “Enantioselective OTUD7B fragment discovery through chemoproteomics screening and high-throughput optimisation” (Communications Chemistry, 2025)

Legend:
Test in all cases: log2 ratio of Biotin-Ahx-Ub-VS probe labelling (fragment/DMSO); higher = less target engagement (more negative = stronger competition), active = hit call of the paper (q ≤ 0.05, log2 ratio ≤ -1)
Conditions in all cases: compound concentration: 200 uM; treatment time: 3 h
USP42 = target: T1, USP42 (UniProt Q9H9J4)
T1 sequence (whole entry): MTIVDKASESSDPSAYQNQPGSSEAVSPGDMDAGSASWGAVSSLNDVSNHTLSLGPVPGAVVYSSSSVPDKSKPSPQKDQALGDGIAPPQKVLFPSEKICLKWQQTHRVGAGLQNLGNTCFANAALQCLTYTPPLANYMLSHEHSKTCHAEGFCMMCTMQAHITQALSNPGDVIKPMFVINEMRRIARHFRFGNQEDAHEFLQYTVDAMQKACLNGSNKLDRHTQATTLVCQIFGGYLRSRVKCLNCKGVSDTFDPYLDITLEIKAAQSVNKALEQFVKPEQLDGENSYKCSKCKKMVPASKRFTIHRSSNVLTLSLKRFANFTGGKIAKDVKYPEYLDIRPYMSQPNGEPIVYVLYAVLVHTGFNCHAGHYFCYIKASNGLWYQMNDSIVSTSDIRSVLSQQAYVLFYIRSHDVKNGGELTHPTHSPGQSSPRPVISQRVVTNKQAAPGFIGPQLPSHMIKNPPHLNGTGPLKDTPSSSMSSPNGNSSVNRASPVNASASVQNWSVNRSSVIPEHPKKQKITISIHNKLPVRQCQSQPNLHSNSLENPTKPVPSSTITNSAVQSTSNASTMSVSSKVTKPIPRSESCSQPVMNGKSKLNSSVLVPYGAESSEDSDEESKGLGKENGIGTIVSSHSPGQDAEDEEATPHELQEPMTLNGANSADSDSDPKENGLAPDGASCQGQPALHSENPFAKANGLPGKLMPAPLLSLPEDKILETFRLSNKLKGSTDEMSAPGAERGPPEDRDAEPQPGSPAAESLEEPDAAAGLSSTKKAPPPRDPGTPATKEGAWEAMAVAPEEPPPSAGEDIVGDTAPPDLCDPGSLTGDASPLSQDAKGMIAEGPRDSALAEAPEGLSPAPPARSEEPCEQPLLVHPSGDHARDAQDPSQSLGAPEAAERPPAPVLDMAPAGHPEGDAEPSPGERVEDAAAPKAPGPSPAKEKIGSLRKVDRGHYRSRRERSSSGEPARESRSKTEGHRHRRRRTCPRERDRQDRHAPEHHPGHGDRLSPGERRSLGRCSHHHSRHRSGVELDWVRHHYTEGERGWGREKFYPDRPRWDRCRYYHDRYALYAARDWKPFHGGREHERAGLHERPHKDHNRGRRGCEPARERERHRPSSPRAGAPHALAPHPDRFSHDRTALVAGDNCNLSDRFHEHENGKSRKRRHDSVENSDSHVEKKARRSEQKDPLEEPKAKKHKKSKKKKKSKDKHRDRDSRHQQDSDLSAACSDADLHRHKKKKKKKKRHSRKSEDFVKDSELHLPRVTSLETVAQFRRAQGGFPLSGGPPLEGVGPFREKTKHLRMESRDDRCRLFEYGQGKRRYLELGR
Outline: (§1)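 HEK293T lysate, 495 µg per sample in Tris/CHAPS/IGEPAL buffer with protease inhibitors, was treated in triplicate with fragment at 200 µM or vehicle for 3 h and then with Biotin-Ahx-Ub-VS at 0.5 µM final for 1 h. Labelled DUBs were NeutrAvidin-enriched, digested with LysC and trypsin, and run by diaPASEF LC-MS/MS. Spectronaut label-free quantities were global-median-normalised, and values are average log2 fragment/vehicle ratios by unpaired t-test on proteins with ≥2 unique peptides.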

USP46 = USP46 (UniProt P62068)
USP46, sequence (P62068 whole entry): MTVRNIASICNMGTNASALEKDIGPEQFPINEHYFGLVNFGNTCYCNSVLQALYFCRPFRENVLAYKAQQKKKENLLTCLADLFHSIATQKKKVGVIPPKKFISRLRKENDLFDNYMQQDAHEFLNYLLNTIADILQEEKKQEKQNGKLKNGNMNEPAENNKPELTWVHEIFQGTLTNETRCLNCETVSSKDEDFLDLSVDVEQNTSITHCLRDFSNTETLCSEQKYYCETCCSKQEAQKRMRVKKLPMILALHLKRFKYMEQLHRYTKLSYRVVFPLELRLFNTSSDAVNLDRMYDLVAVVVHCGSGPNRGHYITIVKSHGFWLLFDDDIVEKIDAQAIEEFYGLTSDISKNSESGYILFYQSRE
Outline: as §1

USP47 = target: T2, USP47 (UniProt Q96K76)
T2 sequence (whole entry): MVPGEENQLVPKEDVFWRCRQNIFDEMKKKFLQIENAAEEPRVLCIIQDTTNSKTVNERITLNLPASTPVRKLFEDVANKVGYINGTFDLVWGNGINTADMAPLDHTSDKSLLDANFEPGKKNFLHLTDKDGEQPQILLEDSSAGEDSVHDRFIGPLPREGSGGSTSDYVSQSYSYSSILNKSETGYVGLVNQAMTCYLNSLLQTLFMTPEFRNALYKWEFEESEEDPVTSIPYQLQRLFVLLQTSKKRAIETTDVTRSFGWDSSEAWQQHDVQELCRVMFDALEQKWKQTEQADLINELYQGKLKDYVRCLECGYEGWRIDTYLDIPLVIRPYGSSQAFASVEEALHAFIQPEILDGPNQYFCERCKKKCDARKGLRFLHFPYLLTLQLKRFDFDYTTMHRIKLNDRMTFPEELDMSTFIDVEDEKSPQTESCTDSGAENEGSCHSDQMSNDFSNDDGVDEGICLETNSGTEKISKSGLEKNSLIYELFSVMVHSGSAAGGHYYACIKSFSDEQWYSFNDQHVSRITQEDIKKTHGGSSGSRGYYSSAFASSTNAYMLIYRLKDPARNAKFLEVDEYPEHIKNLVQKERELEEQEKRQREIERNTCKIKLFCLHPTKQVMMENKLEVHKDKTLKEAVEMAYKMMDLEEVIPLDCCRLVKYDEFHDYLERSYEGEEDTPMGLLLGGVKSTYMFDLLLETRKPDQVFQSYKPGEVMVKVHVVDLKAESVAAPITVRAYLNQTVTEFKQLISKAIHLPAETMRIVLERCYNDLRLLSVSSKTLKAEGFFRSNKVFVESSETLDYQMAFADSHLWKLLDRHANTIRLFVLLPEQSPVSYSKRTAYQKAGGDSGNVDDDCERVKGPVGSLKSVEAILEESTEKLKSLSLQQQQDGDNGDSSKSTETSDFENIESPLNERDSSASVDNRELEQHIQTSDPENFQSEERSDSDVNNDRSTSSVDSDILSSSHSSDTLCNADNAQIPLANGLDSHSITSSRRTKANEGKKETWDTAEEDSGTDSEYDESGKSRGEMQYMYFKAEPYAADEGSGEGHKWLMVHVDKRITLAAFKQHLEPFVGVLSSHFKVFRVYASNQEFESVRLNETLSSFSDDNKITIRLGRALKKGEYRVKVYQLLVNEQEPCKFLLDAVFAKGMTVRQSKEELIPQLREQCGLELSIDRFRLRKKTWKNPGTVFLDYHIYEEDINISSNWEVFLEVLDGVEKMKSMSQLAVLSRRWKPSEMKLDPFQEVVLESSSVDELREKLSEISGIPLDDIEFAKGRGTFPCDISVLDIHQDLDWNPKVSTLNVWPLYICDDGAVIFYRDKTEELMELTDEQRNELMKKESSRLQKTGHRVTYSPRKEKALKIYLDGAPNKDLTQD
Outline: as §1

USP48 = target: T3, USP48 (UniProt Q86UV5)
T3 sequence (whole entry): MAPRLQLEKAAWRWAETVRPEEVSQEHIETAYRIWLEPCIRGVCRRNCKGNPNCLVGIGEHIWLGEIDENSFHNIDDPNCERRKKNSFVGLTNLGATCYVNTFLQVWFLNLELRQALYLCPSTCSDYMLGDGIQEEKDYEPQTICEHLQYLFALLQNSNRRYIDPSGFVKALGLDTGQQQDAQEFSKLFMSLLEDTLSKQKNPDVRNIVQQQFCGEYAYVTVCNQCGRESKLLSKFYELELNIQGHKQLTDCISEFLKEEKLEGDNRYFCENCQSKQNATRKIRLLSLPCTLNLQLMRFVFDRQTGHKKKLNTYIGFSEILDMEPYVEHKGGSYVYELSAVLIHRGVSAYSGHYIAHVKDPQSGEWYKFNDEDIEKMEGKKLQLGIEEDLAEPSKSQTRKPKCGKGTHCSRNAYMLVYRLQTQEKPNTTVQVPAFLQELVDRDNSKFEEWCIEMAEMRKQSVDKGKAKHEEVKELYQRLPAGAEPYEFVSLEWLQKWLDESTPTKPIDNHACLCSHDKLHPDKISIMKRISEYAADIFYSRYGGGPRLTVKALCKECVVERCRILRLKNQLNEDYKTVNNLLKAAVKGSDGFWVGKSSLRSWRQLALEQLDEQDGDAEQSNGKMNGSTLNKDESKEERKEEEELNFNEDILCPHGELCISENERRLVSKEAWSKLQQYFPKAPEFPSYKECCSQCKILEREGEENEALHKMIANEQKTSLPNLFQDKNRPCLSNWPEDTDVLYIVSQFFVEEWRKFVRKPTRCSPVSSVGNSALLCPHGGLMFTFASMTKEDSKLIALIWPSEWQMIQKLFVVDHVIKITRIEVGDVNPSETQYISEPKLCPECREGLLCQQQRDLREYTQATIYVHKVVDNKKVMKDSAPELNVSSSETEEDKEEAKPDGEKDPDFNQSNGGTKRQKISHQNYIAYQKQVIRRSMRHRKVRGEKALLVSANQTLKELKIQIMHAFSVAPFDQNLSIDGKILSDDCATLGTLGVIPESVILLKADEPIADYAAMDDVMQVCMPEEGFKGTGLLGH
Outline: as §1

USP5 = target: T4, USP5 (UniProt P45974)
T4 sequence (whole entry): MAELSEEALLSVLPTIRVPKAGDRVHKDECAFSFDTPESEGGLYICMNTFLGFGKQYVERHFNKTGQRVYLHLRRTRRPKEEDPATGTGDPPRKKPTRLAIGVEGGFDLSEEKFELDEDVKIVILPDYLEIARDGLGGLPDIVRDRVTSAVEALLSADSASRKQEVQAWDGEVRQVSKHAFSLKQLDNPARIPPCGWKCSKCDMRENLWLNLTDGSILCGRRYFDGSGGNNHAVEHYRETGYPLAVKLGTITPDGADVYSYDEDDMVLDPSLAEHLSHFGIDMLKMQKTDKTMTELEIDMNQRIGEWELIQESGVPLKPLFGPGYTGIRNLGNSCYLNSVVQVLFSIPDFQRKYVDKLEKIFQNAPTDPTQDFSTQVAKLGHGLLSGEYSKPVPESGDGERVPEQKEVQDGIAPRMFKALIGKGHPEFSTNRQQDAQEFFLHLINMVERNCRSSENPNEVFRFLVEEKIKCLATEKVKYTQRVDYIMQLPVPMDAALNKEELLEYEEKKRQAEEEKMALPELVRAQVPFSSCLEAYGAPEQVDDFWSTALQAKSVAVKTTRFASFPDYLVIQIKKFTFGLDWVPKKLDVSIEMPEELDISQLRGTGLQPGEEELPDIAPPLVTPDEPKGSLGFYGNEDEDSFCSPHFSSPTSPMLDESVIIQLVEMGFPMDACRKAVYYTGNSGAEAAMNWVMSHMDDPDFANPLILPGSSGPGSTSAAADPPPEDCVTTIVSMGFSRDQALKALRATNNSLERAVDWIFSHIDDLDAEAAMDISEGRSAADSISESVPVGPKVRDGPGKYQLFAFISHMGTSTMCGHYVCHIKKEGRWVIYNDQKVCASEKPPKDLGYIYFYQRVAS
Outline: as §1

USP54 = USP54 (UniProt Q70EL1)
Outline: as §1

USP7 = USP7 (UniProt Q93009)
USP7, sequence (Q93009 whole entry, looked up): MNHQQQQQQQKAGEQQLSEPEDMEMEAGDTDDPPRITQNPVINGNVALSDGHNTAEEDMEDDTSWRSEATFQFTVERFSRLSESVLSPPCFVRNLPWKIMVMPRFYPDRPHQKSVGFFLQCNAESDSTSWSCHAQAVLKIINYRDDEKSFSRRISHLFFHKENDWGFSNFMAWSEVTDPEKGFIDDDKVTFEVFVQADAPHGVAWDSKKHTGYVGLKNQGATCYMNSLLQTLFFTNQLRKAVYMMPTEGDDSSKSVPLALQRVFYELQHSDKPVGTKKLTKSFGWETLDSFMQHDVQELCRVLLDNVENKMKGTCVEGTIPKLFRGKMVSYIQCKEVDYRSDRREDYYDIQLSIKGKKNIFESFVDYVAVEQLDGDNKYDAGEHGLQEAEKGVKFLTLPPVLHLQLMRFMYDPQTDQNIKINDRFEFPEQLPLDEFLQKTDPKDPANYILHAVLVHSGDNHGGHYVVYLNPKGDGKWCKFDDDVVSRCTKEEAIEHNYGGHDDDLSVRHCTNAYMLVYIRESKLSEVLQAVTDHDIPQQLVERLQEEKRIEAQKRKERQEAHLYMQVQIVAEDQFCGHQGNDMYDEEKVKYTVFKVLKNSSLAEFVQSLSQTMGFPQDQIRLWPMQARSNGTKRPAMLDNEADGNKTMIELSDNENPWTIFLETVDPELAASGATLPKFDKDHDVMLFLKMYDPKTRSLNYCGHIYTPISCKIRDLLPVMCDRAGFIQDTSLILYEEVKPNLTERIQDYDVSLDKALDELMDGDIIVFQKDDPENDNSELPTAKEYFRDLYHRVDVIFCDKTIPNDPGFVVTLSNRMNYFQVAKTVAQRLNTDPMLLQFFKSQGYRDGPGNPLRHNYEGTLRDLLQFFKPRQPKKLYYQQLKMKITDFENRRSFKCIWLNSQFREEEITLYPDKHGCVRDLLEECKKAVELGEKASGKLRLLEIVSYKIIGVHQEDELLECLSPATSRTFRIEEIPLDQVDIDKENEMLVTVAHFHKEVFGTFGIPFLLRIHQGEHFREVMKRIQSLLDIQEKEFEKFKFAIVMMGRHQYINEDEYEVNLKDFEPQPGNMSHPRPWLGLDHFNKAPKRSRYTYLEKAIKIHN
Outline: as §1

USP8 = target: T5, USP8 (UniProt P40818)
T5 sequence (whole entry): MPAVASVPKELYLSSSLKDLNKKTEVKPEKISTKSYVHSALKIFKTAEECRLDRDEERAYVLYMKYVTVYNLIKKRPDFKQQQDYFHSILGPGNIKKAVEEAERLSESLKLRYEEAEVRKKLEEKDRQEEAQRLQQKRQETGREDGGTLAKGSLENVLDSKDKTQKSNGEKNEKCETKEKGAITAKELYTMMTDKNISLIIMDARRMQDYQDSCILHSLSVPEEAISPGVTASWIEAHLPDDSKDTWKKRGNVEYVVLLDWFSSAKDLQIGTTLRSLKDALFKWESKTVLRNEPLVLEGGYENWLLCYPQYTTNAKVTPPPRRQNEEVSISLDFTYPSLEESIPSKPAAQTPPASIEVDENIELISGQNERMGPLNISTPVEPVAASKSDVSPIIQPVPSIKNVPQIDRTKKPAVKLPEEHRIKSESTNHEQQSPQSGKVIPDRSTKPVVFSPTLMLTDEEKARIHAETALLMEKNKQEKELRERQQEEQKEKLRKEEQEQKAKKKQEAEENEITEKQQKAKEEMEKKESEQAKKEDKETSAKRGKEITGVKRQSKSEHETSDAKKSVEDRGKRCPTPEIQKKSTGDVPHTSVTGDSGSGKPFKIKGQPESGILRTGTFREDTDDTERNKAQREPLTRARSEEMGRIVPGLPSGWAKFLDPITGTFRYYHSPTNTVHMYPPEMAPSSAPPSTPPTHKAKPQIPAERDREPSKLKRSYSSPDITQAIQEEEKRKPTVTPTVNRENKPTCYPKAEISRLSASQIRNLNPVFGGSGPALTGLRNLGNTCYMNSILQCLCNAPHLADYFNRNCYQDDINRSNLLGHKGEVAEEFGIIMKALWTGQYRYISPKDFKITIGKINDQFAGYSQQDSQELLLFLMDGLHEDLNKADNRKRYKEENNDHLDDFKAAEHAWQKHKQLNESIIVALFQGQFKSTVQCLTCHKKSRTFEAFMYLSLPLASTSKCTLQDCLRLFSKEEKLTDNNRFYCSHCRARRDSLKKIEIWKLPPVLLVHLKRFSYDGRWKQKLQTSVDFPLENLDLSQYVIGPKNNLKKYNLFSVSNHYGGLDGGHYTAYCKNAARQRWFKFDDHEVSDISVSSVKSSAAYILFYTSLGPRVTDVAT
Outline: as §1

USP9X = USP9X (UniProt Q93008)
USP9X, sequence (Q93008 whole entry): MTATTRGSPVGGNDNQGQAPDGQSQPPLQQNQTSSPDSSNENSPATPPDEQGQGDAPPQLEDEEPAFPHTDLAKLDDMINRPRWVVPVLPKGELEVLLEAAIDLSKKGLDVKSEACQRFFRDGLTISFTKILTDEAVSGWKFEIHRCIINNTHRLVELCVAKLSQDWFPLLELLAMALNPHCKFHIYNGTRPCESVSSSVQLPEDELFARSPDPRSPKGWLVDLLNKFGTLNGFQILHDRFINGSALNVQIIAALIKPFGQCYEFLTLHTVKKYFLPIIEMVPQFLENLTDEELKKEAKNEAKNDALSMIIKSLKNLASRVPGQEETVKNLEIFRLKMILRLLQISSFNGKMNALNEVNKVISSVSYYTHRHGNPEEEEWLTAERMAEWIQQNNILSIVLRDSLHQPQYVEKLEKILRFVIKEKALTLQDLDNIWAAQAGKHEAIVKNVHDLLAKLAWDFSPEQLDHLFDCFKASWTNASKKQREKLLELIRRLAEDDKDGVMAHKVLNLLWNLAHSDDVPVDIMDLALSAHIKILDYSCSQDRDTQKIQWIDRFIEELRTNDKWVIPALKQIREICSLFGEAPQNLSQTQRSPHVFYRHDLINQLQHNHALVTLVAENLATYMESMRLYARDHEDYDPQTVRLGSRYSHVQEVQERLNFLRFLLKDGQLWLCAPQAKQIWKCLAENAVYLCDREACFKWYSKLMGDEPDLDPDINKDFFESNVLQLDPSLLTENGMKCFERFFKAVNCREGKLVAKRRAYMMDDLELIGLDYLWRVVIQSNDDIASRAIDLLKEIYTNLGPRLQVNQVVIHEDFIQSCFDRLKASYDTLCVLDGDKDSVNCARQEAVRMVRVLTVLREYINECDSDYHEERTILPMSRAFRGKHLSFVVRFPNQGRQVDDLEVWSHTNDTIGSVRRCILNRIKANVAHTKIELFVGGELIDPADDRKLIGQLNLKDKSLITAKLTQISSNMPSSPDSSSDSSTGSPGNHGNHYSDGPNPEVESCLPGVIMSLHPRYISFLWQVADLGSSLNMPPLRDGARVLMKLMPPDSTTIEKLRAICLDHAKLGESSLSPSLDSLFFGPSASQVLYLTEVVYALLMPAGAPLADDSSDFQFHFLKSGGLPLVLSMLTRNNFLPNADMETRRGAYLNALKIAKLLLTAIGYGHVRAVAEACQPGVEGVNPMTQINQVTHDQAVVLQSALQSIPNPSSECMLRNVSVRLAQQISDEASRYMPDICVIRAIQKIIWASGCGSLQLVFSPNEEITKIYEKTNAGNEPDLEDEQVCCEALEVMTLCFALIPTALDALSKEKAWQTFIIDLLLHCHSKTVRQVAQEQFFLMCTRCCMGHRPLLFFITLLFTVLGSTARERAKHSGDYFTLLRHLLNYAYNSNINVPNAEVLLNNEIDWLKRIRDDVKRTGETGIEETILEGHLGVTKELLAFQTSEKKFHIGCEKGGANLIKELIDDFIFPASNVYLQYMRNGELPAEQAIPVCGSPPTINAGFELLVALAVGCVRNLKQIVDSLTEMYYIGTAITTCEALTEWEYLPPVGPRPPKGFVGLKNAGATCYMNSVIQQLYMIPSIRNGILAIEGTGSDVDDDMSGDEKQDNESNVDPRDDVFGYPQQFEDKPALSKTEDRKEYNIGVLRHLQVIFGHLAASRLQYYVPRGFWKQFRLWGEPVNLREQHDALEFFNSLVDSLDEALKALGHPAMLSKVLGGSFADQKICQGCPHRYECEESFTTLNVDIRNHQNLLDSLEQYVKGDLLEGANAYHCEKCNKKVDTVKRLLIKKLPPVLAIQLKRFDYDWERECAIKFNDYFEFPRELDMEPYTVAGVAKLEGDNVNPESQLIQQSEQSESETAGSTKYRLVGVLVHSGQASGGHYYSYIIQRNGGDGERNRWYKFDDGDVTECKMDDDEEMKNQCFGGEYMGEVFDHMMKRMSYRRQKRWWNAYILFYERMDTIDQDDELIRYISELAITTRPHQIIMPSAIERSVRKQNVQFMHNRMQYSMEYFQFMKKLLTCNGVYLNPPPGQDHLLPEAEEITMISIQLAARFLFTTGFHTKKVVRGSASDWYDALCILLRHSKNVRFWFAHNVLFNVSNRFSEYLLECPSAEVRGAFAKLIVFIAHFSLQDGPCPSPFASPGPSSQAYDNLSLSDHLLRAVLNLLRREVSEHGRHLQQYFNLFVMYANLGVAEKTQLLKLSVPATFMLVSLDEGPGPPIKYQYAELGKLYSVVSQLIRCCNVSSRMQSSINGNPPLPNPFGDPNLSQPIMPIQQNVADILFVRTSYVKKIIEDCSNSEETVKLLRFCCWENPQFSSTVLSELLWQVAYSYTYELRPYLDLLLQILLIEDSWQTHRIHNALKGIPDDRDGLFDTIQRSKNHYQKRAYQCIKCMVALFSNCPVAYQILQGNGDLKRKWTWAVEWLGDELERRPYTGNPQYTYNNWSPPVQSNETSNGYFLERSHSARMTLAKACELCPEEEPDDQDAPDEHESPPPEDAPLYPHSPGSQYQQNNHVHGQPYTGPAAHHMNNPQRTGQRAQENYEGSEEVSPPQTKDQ
Outline: as §1

UniProt O00487 = target: UniProt O00487
UniProt O00487, sequence (O00487 whole entry): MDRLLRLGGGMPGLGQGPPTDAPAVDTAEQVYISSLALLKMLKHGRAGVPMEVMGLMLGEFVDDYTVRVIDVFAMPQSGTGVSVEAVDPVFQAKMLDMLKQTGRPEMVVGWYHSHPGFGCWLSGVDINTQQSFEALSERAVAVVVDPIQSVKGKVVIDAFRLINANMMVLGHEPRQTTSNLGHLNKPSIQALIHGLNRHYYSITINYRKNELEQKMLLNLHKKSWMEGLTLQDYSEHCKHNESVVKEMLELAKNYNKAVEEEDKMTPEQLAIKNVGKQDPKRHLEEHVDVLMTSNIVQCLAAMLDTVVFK
Outline: as §1

Measured: log2 ratio of Biotin-Ahx-Ub-VS probe labelling

O=C(CCl)N1CCN2C(=O)CCC2C1 (stereo not given)
inactive: USP42 -0.359 | USP46 0.247 | USP47 -0.0244 | USP48 -0.154 | USP5 0.153 | USP54 0.776 | USP7 -0.0819 | USP8 -0.376 | USP9X -0.098 | UniProt O00487 -0.0865
